# High-throughput results as filed in PubChem.
# In the library only some 4.2% were active in any assay of this set; here they are far more common.
# MCF10A rereplic: DNA re-replication induction in MCF 10a cells | MCF 10A DNA re-replication, Hoechst nuclear intensity, 48 h | Potency, µM (highest dose often 46.1 µM), for inactives: at the highest dose activity, positive = re-replication, usual class: activators | 350,000 compounds, 2.9% hits; further: % of control where 0% means no effect; nearly all actives have a fitted effect of over 50% in size
# Integrin act MD: activates integrin-mediated alleviation for muscular dystrophy. alpha7betagal myoblasts, beta-gal FDG fluorescence, 48 h. 350,000 compounds, 0.064% hits. Potency, µM (highest dose often 38.3 µM), without a hit: top-dose activation, usual class: activators. AID 624291;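 further: 100% = response of the positive control SU9516; nearly all actives have a fitted effect of over 60% in size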
#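 alpha7betagal+/- myoblasts (passage 13, 250/well) treated 48 h at 37C with compounds at 1:260 dilution of DMSO stock. Lysed, then beta-galactosidase activity read as FDG fluorescence (ex 480/em 540) after 30 min, with pre-read for autofluorescence.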
# Mito fusion yeast: mitochondrial division inhibition or fusion activation | 320,000 compounds, 0.23% hits | S. cerevisiae fusion-defective mutant growth rescue, CellTiterGlo 48 h | Potency, µM (highest dose often 46.1 µM), for inactives: at the top dose growth rescue (activation), hits mostly activators; further: % of control where 0% means no effect; nearly all actives have a fitted effect of over 45% in size
#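 Yeast fusion mutant, YPEG (non-fermentable carbon), compound, 48 h at 37C non-permissive; CellTiterGlo added, 10 min RT, luminescence read. Rescued growth = division inhibition.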
# A-T KAP1 phos: potential ataxia-telangiectasia treatment. F2112 A-T fibroblasts, KAP-1 phosphorylation AlphaLISA; neocarzinostatin DNA damage 30 min before lysis. Potency, µM (top dose mostly 57.5 µM), for inactives: top-dose activation, most hits filed as activators. 320,000 compounds, 0.19% hits; further: % of control where 0% means no effect; nearly all actives have a fitted effect of over 45% in size
#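 hTERT-immortalized A-T patient fibroblasts (F2112), 500 cells/well in OPTI-MEM, 1% FBS, got compounds for 60 min, then NCS for 30 min at 37C. Lysates were then assayed for phospho-KAP-1 by AlphaLISA (anti-pKAP1 donor, anti-KAP1 acceptor beads), 6 hr at 25C.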
# SW480 rereplic: inducers of DNA re-replication in SW480 colon cancer cells | SW480 DNA re-replication, Hoechst DNA content imaging, 48 h | Potency, µM (titrated, usually from 46.1 µM), for inactives: top-dose re-replication activation, actives largely listed as activators | 340,000 compounds, 1.8% hits | AID 624297; further: % of control where 0% means no effect; nearly all actives have a fitted effect of over 55% in size
#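 Per well, 250 cells were exposed to pinned compound for 48 hr. Nuclear DNA was visualised with Hoechst (40 min, 37 C) and total object intensity recorded by fluorescence scanning.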
# * marks the source's active call; other numbers are inactive results; ? = inconclusive; . = no result shown; [ ] = remark or other dose. The call rests on the fitted dose curve; in most records, active means well fitted activation curve with a large enough effect; inconclusive means small, poorly fitted or top-dose-only effect; inactive means no such curve, though single readings can be large or run the other way. Potency means the concentration at half of the fitted maximal effect.
SMILES,MCF10A rereplic,Integrin act MD,Mito fusion yeast,A-T KAP1 phos,SW480 rereplic
CN(CCC#N)c1ccc(/C=C(\C#N)c2ccccn2)cc1,?,3%,18%,-5%,14%
CC1CCc2c(sc(Nc3nc4c(F)cccc4s3)c2C(N)=O)C1 (stereo not drawn),7.3µM*,15%,?,6%,?
Cc1cccc(NC(=O)CSc2nnc(-c3ccccc3)n2N)c1,-2%,14%,-5%,?,1%
Cc1cccc(OCCNC(=O)c2cncc(Br)c2)c1,-3%,-36%,-5%,1%,0.92µM*
Cc1nnc(N2C(=O)c3cccc4c([N+](=O)[O-])ccc(c34)C2=O)s1,23µM*,-84%,-11%,-1%,?
CC(C)(C)NC(=O)COC(=O)c1c2c(nc3ccccc13)CCC2,5%,14%,5%,4%,-8%
O=C1c2cc(Cl)ccc2-c2c(O)cc(Cl)cc21,13µM*,-74%,.,.,?
CCOC(=O)c1c(NC(=O)COC(=O)c2ncc(Cl)c(Cl)c2Cl)sc(C(=O)N(C)C)c1C,-2%,-31%,-1%,-11%,-9%
Cc1ccc(Cl)cc1N1CCN(S(=O)(=O)c2ccc3c(c2)NC(=O)C(C)C(=O)N3)CC1 (stereo not drawn),18µM*,6%,0%,6%,9%
COc1cccc(CC(NC(C)=O)C(=O)NC2CCN(S(=O)(=O)c3ccc(C)cc3)CC2)c1OC (stereo not drawn),-11%,-16%,8%,3%,-4%
O=C1NC(=Nc2ccccc2)SC1Cc1ccccc1 (stereo not drawn),-5%,1%,1%,6%,5.8µM*
CC(=NNC(=S)N1CC2CCC(CC2)C1)c1cccc(C)n1,?,-53%,.,.,0.41µM*
CC12CC(c3ccccc3O1)N(C(=O)c1ccco1)C(=S)N2c1ccc(F)cc1 (stereo not drawn),12µM*,29%,-6%,4%,12%
Cc1cc(C)cc(NC(=O)NCC2CCN(Cc3cc(C)ccc3C)CC2)c1,-3%,-4%,-1%,-3%,-5%
CCCCn1cnc2c(SCc3ccccc3)nc(N)nc21,1%,-8%,.,.,-6%
CCC(=O)N1N=C(c2cccs2)CC1c1ccco1 (stereo not drawn),?,-16%,-2%,5%,8%
CCn1c2ccccc2c2cc(/C=N/n3cn[nH]c3=S)ccc21,?,-5%[7.66 µM],-12%,-2%,3.7µM*
Cn1c(NC(=O)Cc2cccc3ccccc23)cc(=O)n(C)c1=O,-3%,2%,12%,-1%,-4%
COC(=O)c1ccc(Nc2cc(C)nc3ccc(C)cc23)cc1,18µM*,-30%,6%,-2%,18µM*
CCN(CC(=O)Nc1ccc(NC(C)=O)cc1)C(=O)C1CCCC1,4%,0%,0%,2%,-4%
NC(=O)C1CCN(c2oc(/C=C/c3ccc(F)cc3)nc2S(=O)(=O)c2ccccc2)CC1,11%,16%,0%,5%,?
Cc1cc2oc(=O)cc(CN3CCN(C/C=C/c4ccccc4)CC3)c2cc1O,.,.,2%,-3%,.
O=C1CSC(=S)N1Cc1cccnc1,3.3µM*,-55%,-15%,2%,25%
CNC(=S)N1N=C(c2ccccc2)CC1c1ccc(OC)c(OC)c1 (stereo not drawn),-3%,2%,1%,1%,-3%
COc1cccc(CNc2ccc(S(N)(=O)=O)cc2)c1OC,19%,18%,-1%,9%,18µM*
SMILES,MCF10A rereplic,Integrin act MD,Mito fusion yeast,A-T KAP1 phos,SW480 rereplic
COC(=O)c1c(NC(NC(C)=O)C(Cl)(Cl)Cl)sc2c1CCCC2 (stereo not drawn),?,-19%,21%,.,0%
C=C1CC2(CC(c3ccccc3)OC(c3ccccc3)C2)OC1=O (stereo not drawn),12µM*,-58%,.,.,?
CCN(CC)C(=O)C1=C(C)N(Cc2ccc(C(C)(C)C)cc2)C(=O)C(CC(=O)NCc2cccs2)C1 (stereo not drawn),.,-19%,.,.,.
CCC(C)Sc1cccc(-c2nc3ccc(C)cn3c2NCc2ccccc2)c1 (stereo not drawn),12µM*,-41%,-8%,22µM*,?
CCCn1c(SCC(=O)Nc2ccccc2OC)nnc1-c1ccco1,6.5µM*,0%,12%,3%,9.2µM*
C/C=C/c1ccc(OCC(=O)O)c(OC)c1,-2%,-15%,0%,0%,4%
Cc1ccc(OCC(O)Cn2c3ccccc3c3ccccc32)cc1 (stereo not drawn),8%,-23%,-26%,-3%,?
Clc1ccc(N2CCN(Cc3ccc(Br)o3)CC2)cc1,0%,7%,1%,3%,-3%
O=C1/C(=N\S(=O)(=O)c2cccs2)C([n+]2ccccc2)=C([O-])c2ccccc21,17%,-29%,-5%,-4%,12µM*
CC(=O)Oc1ccc(N2C(=O)CCC2=O)cc1,3%,-10%,-2%,4%,-5%
N#Cc1ccc(-c2csc(NNC(=O)c3ccc(Br)cc3)n2)cc1,?,-40%,-8%,-7%,5.2µM*
CCN(CC)CCCNC(=O)c1sc2ncn(CC(=O)Nc3ccc(C)c(Cl)c3)c(=O)c2c1C,-7%,-67%,-4%,-1%,18µM*
O=C(CCCCCn1c(=S)[nH]c2ccc(N3CCOCC3)cc2c1=O)NCc1ccc(Cl)cc1,6.5µM*,-16%,1%,1%,?
O=C(NCC(c1cccs1)N1CCOCC1)c1cc(S(=O)(=O)N2CCOCC2)c(Cl)cc1Cl (stereo not drawn),4%,-2%,5%,7%,?
O=C(O)/C=C/C(=O)Nc1ccc(Oc2ccccc2)cc1,-37%,-21%,-1%,1%,-4%
CC(=O)C1=C(C)NC(SCC(N)=O)=C(C#N)C1CC(C)C (stereo not drawn),3%,7%,7%,0%,-3%
CC(C(c1ccc2c(c1)OCO2)c1c(N)n(C)c(=O)n(C)c1=O)[N+](=O)[O-] (stereo not drawn),12µM*,-70%,.,.,?
COC(=O)c1c(C)oc2ccc(N(C(=O)c3ccncc3)S(=O)(=O)c3ccccc3)cc12,26%,-26%,12%,6%,-3%
COc1ccc(C)cc1NC(=O)CNC(C)C(=O)Nc1cc(Cl)ccc1Cl (stereo not drawn),-2%,4%,4%,5%,-15%
Cc1ccc(CSc2nc3c(c(N(C)C)n2)CCCC3)cc1,13µM*,-37%,-1%,7%,15µM*
C=CCN1C(=O)/C(=C/c2ccc(O)c(OC)c2)S/C1=N/c1nccs1,18µM*,7%,?,-7%,?
